Data published in PubChem BioAssay (NCI).
The panel holds about 79,000 compounds, 15% with a hit somewhere; the sample as a whole holds those more often. Calls of active or inactive are those of the source. No stated cut-off is given here; in the data, active means growth inhibition above about 70%; inactive means the rest. Residues, ends and D or L forms follow the SMILES beside them. *: point of attachment. Fmoc = O=C(OCC1c2ccccc2-c2ccccc21)*; Boc = CC(C)(C)OC(=O)*

Legend:
[1] = NCI Yeast Anticancer Drug Screen. Data for the rad52 strain (AID 147);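 further: 0% = growth of vehicle-treated control cultures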; details: S. cerevisiae rad52 mutant growth inhibition, stronger effect = higher value
How it was run: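 Measured: yeast growth inhibition. System: strain with a defined DNA damage repair alteration. Reference: vehicle-treated control cultures.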

[2] = NCI Yeast Anticancer Drug Screen. Data for the rad50EPP+ strain (AID 151);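 further: 0% = growth of vehicle-treated control cultures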; details: S. cerevisiae rad50 mutant strain, stronger effect = higher value
How it was run: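 One strain with a rad50 alteration (rad50EPP+) was compound-treated, its growth then compared to that of vehicle controls.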

[3] = NCI Yeast Anticancer Drug Screen. Data for the mgt1 strain (AID 153); details: S. cerevisiae mgt1 mutant growth inhibition, stronger effect = higher value
How it was run: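 After exposure of the mgt1 yeast mutant to compound, growth was measured and reported as inhibition compared with vehicle controls.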

[4] = NCI Yeast Anticancer Drug Screen. Data for the rad50 strain (AID 155);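 further: 0% = growth of vehicle-only cultures of the same strain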; details: S. cerevisiae rad50 strain growth inhibition, stronger effect = higher value
How it was run: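 A DNA repair-deficient yeast mutant serves as the test organism; compound-induced growth inhibition is calculated against vehicle-treated cells.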

[5] = NCI Yeast Anticancer Drug Screen. Data for the mec2-1 strain (AID 157); details: S. cerevisiae mec2-1 strain, stronger effect = higher value
How it was run: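 Test agents were screened against the mec2-1 yeast strain, with defined DNA repair or cell cycle alteration. Growth was scored as inhibition against vehicle-only controls.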

[6] = NCI Yeast Anticancer Drug Screen. Data for the rad14 strain (AID 159);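 further: 0% = growth of vehicle-treated control cultures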; details: S. cerevisiae rad14 strain growth inhibition, stronger effect = higher value
How it was run: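 Vehicle-treated cultures served as the baseline for growth inhibition of a DNA repair-mutant yeast strain exposed to each compound.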

[7] = NCI Yeast Anticancer Drug Screen. Data for the sgs1 mgt1 strain (AID 161);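 further: 0% = growth of cultures given vehicle only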; details: S. cerevisiae sgs1 mgt1 strain, stronger effect = higher value
How it was run: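 Mutant yeast exposed to compound; growth scored against vehicle-only wells.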

[8] = NCI Yeast Anticancer Drug Screen. Data for the CLN2oe strain (AID 163);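 further: 0% = growth of vehicle-only control cultures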; details: S. cerevisiae CLN2oe strain, stronger effect = higher value
How it was run: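 Here, growth inhibition in a cell-cycle-altered yeast strain after compound exposure was quantified against vehicle control growth.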

[9] = NCI Yeast Anticancer Drug Screen. Data for the cln2 rad14 strain (AID 165);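 further: 0% = growth equal to vehicle treated cultures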; details: S. cerevisiae cln2 rad14 strain, stronger effect = higher value
How it was run: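 Growth of compound-exposed yeast (cln2 rad14 genotype) measured and expressed as inhibition relative to vehicle.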

[10] = NCI Yeast Anticancer Drug Screen. Data for the bub3 strain (AID 167); details: S. cerevisiae bub3 mutant strain, stronger effect = higher value
How it was run: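 Inhibition values come from growth of compound-treated mutant yeast normalised to vehicle-treated controls.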

[11] = NCI Yeast Anticancer Drug Screen. Data for the wt2 strain (AID 169);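 further: 0% = growth of vehicle-treated yeast cultures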; details: S. cerevisiae wt2 strain growth inhibition, stronger effect = higher value
How it was run: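 Genetically defined yeast strains from a DNA-repair/cell-cycle panel were used. Compound-exposed yeast growth was measured, and the inhibition was calculated relative to vehicle treatment.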

[12] = NCI Yeast Anticancer Drug Screen. Data for the mlh1 rad18 strain (AID 175); details: S. cerevisiae mlh1 rad18 strain growth inhibition, stronger effect = higher value
How it was run: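 In this whole-cell yeast screen, a strain with altered DNA damage repair is challenged with compound, and its growth is measured against matched vehicle-treated controls.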

[13] = NCI Yeast Anticancer Drug Screen. Data for the rad18 strain (AID 177); details: S. cerevisiae rad18 mutant growth inhibition, stronger effect = higher value
How it was run: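 Screen uses a yeast strain with a defined lesion in DNA damage repair; compound effect is read as loss of growth compared to untreated vehicle cultures.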

[14] = NCI Yeast Anticancer Drug Screen. Data for the wt1 strain (AID 149);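 further: 0% = growth of vehicle-treated wt1 cultures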; details: S. cerevisiae wt1 strain (SPY 50644) growth inhibition, stronger effect = higher value
How it was run: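 Vehicle-normalised growth inhibition; strain wt1; compound exposure.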

[15] = NCI Yeast Anticancer Drug Screen. Data for the mlh1 strain (AID 171);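 further: 0% = growth of vehicle-treated control cultures of the same strain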; details: S. cerevisiae mlh1 strain growth inhibition, stronger effect = higher value
How it was run: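 Here the genetically defined yeast mutant is grown with each compound, and the extent to which its growth falls below that of vehicle-exposed cells is reported.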

[16] = NCI Yeast Anticancer Drug Screen. Data for the sgs1 strain (AID 173);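 further: 0% = growth of vehicle-only control cultures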; details: S. cerevisiae sgs1 mutant, stronger effect = higher value
How it was run: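 Relative growth inhibition, referenced to vehicle, was determined in a yeast strain with a defined alteration affecting DNA damage repair or cell cycle control after compound exposure.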

[17] = at 5.0 µM (retest, dose inferred, filed as 0.5)
[18] = at 50.0 µM (retest, dose inferred, filed as 5.0)

Measured: growth inhibition

COC(=O)C(=O)CC(=O)c1cccc(OC)c1
active: [6]; at 100.0 µM 94% | [11]; at 33.0 µM 71% | [11]; at 100.0 µM 92%
inactive: [1]; at 1.2 µM -9% | [1]; at 3.7 µM -10% | [1]; at 11.0 µM -5% | [1]; at 33.0 µM 10% | [1]; at 100.0 µM 17% | [2]; at 1.2 µM -10% | [2]; at 3.7 µM -23% | [2]; at 11.0 µM -7% | [2]; at 33.0 µM 32% | [2]; at 100.0 µM 26% | [3]; at 1.2 µM -1% | [3]; at 3.7 µM -4% | [3]; at 11.0 µM 2% | [3]; at 33.0 µM 14% | [3]; at 100.0 µM 40% | [4]; at 1.2 µM -13% | [4]; at 3.7 µM -15% | [4]; [17] -150% | [4]; at 11.0 µM -10% | [4]; at 33.0 µM 32% | [4]; [18] 51% | [4]; at 50.0 µM 19.4% | [4]; at 100.0 µM 44% | [5]; at 1.2 µM 0% | [5]; at 3.7 µM 1% | [5]; [17] -44% | [5]; at 11.0 µM 4% | [5]; at 33.0 µM 10% | [5]; [18] -15% | [5]; at 50.0 µM 18.6% | [5]; at 100.0 µM 16% | [6]; at 1.2 µM -8% | [6]; at 3.7 µM 7% | [6]; at 11.0 µM 33% | [6]; at 33.0 µM 67% | [7]; [17] -58% | [7]; [18] 24% | [7]; at 50.0 µM 0.4% | [8]; at 1.2 µM -6% | [8]; at 3.7 µM -3% | [8]; at 11.0 µM -1% | [8]; at 33.0 µM 1% | [8]; at 100.0 µM 10% | [9]; [17] -51% | [9]; [18] -45% | [9]; at 50.0 µM -75.5% | [10]; at 1.2 µM -4% | [10]; at 3.7 µM -4% | [10]; [17] -67% | [10]; at 11.0 µM -5% | [10]; at 33.0 µM 2% | [10]; [18] 12% | [10]; at 50.0 µM -7.55% | [10]; at 100.0 µM 22% | [11]; at 1.2 µM -5% | [11]; at 3.7 µM 9% | [11]; at 11.0 µM 27% | [12]; [17] -143% | [12]; [18] -19% | [12]; at 50.0 µM 49.6% | [13]; at 1.2 µM -6% | [13]; at 3.7 µM -2% | [13]; at 11.0 µM -1% | [13]; at 33.0 µM 6% | [13]; at 100.0 µM 19%

CC(C)(C)OC(=O)NCCCCC(NC(=O)C(Cc1c[nH]c2ccccc12)NC(=O)OCC1c2ccccc2-c2ccccc21)C(=O)O (stereo unspecified) (Fmoc-Trp-Lys(Boc)-OH; configuration not given here)
inactive: [14]; at 1.2 µM -2% | [14]; at 3.7 µM -2% | [14]; at 11.0 µM -3% | [14]; at 33.0 µM 2% | [14]; at 100.0 µM 50% | [2]; at 1.2 µM -1% | [2]; at 3.7 µM 0% | [2]; at 11.0 µM 2% | [2]; at 33.0 µM 2% | [2]; at 100.0 µM -5% | [3]; at 1.2 µM 0% | [3]; at 3.7 µM 2% | [3]; at 11.0 µM -4% | [3]; at 33.0 µM 8% | [4]; at 1.2 µM -3% | [4]; at 3.7 µM -1% | [4]; [17] -19% | [4]; at 11.0 µM -3% | [4]; at 33.0 µM 11% | [4]; [18] 22% | [4]; at 50.0 µM 15.4% | [4]; at 100.0 µM 56% | [5]; at 1.2 µM -1% | [5]; at 3.7 µM -4% | [5]; [17] 1% | [5]; at 11.0 µM -4% | [5]; at 33.0 µM 9% | [5]; [18] 36% | [5]; at 50.0 µM 42.6% | [5]; at 100.0 µM 52% | [6]; at 1.2 µM -1% | [6]; at 3.7 µM 0% | [6]; at 11.0 µM 1% | [6]; at 33.0 µM 28% | [7]; [17] -13% | [7]; [18] 21% | [7]; at 50.0 µM 36.1% | [8]; at 1.2 µM 4% | [8]; at 3.7 µM 1% | [8]; at 11.0 µM -7% | [8]; at 33.0 µM 17% | [8]; at 100.0 µM 66% | [9]; [17] 37% | [9]; [18] 21% | [10]; at 1.2 µM -3% | [10]; at 3.7 µM -1% | [10]; [17] -19% | [10]; at 11.0 µM -1% | [10]; at 33.0 µM 6% | [10]; [18] 5% | [10]; at 50.0 µM 18.4% | [10]; at 100.0 µM 59% | [11]; at 1.2 µM 0% | [11]; at 3.7 µM -2% | [11]; at 11.0 µM -4% | [11]; at 33.0 µM 1% | [11]; at 100.0 µM 61% | [15]; at 1.2 µM -1% | [15]; at 3.7 µM -1% | [15]; at 11.0 µM -2% | [15]; at 33.0 µM 10% | [16]; at 1.2 µM -1% | [16]; at 3.7 µM 0% | [16]; at 11.0 µM 0% | [16]; at 33.0 µM 11% | [16]; at 100.0 µM 61% | [12]; [17] -11% | [12]; [18] 50% | [12]; at 50.0 µM 60.6% | [13]; at 1.2 µM -1% | [13]; at 3.7 µM -2% | [13]; at 11.0 µM -2% | [13]; at 33.0 µM 8% | [13]; at 100.0 µM 59%
active: [3]; at 100.0 µM 75% | [6]; at 100.0 µM 70% | [9]; at 50.0 µM 82.8% | [15]; at 100.0 µM 70%
